Glyco luc inh: N-linked glycosylation inhibition | reporter increase, % at 12.5 µM | D54 ERlucT glycosylation luciferase reporter, 24 h; percent of 100 nM tunicamycin response | 360,000 tested, 0.23% active | AID 588692;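 active means mean luciferase reporter signal, scaled so untreated is 0 and the glycosylation-blocking control 100, at or above a set limit in every replicate; inconclusive means mean reaches the limit but not every replicate does; inactive means mean below the limit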;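 further: luciferase carries N-glycosylation sites so blocking glycosylation raises the light; 0% = median of neutral control wells and 100% = median of 100 nM tunicamycin wells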
Wnt act: activates Wnt/beta-catenin signaling in a reporter cell assay; activator, plate reader; activation, % at 9.35 µM; 300,000 tested, 1.2% active; in the data active means activation above about 30%, passing the limit was not always enough; inconclusive means no clear call, values can overlap the other calls;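 further: 0% = neutral control wells and 100% = positive control wells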
esBAF inh: inhibitors of esBAF chromatin remodeling in mouse ES cells; Bmi1-luciferase knock-in reporter, 24 h; 100% = twice the neutral-well signal; reporter increase, % at 12.5 µM; 350,000 tested, 2% active; in the data active means activation above about 40%; inconclusive means no clear call, values can overlap the other calls;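 further: 0% = median of the plate's neutral control wells and 100% = double that signal; a rise in the Bmi1 reporter signal indicates esBAF inhibition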
Vif imaging: HIV Vif inhibition; inhibition, % at 7.49 µM; HEK293T cells, Vif self-association by quenched fluorescence, imaging, 24 h; 340,000 tested, 0.35% active; in the data active means inhibition above about 50%, passing the limit was not always enough; inconclusive means no clear call, values can overlap the other calls; inactive means below about 31%
MITF act: increases MITF-driven TRPM1 promoter luciferase signal | SK-MEL-5 TRPM1-promoter luciferase, 24 h; % of positive control, neutral wells = 0 | activation, % at 12.5 µM | 300,000 tested, 0.75% active;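 active means mean activation of at least 80% with every replicate also reaching 80%; inconclusive means mean reaches 80% but some replicate falls short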;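 further: 0% = neutral control wells and 100% = parthenolide positive control wells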
PfHsp90 set2: inhibits growth of yeast expressing Plasmodium falciparum Hsp90 | S. cerevisiae expressing PfHsp90, BacTiter-Glo ATP, 48 h; yeast lacking PDR1 and PDR3 efflux regulators | inhibition, % at 9.4 µM | 310,000 tested, 0.32% active;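 active means every replicate shows inhibition above about 80%, whatever the replicate mean, limit read from the data; inconclusive means mean inhibition reaches the set limit but some replicate falls short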;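 further: 0% = DMSO neutral controls and 100% = 20 µM radicicol positive controls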
* marks the source's active call; other numbers are inactive results; ? = inconclusive; . = no result given. Compounds with a hit are over-represented: about 3% of the library has one in this group of screens.

SMILES | Glyco luc inh | Wnt act | esBAF inh | Vif imaging | MITF act | PfHsp90 set2
Nc1ccc(Oc2ccc3nc(-c4ccccc4)c(-c4ccccc4)nc3c2)cc1 | -1.9 | . | 36.0 | 5.4 | 13.5 | -48.4
C[C@H](CO)N1C[C@H](C)[C@@H](CN(C)S(=O)(=O)c2cccs2)OCCCC[C@H](C)Oc2ccc(NS(C)(=O)=O)cc2C1=O | . | . | -4.0 | . | . | .
COCC(=O)Nc1ccc2c(c1)[C@H]1C[C@H](CC(=O)NCc3ccc4c(c3)OCO4)O[C@H](CO)[C@H]1O2 | . | . | 1.1 | . | . | .
Cc1ccc(Nc2nc(N)nc(COC(=O)C3=COCCO3)n2)cc1 | 2.0 | ? | 36.8 | 7.2 | 95.0* | -8.4
O=C1C(=Cc2ccc(Br)o2)C(=O)c2ccccc21 | 1.5 | . | 63.7* | -8.6 | 12.7 | -2.5
CCCn1cnc2cc(NCc3cccc(OC)c3)ccc21 | 4.7 | 21.3 | 52.0* | 14.3 | 65.6 | -16.0
COc1ccc2nc(NC(=S)NC(=O)c3ccco3)sc2c1 | -8.0 | 21.6 | . | 1.5 | 73.0 | -2.8
Cc1nn(-c2ccc(Cl)cc2)c(=O)c2ccccc12 | -1.4 | ? | . | -8.1 | 17.8 | -4.7
COc1ccc(-c2cc3cc4c(cc3cn2)OCO4)cc1 | -12.3 | 36.7* | -31.8 | -1.3 | 21.8 | -13.2
CCOC(=O)N1CCN(S(=O)(=O)c2ccc3c(c2)OCC(=O)N3)CC1 | 1.2 | -1.0 | 0.4 | . | -11.5 | -3.9
COC(=O)c1sccc1NC(=O)Nc1cccc(C)c1 | -0.2 | 12.0 | 94.8* | 6.0 | 18.9 | .
Cc1cc(C(=O)CN2C(=O)NC3(CCCCCC3)C2=O)c(C)n1C | -0.3 | 29.0 | 44.0* | 13.6 | 24.6 | -12.1
CC12CCC(C(=O)NNc3ccc([N+](=O)[O-])cc3)(OC1=O)C2(C)C (stereo not drawn) | 2.2 | -1.0 | -12.1 | -12.2 | . | 0.4
Cc1cccc(C)c1NC(=O)N1CCN(c2nc3ccccc3s2)CC1 | -2.3 | 1.7 | 47.8* | -11.5 | -8.5 | -16.0
COCC1CCCN(C(=O)c2cc(COc3ccc(C(C)=O)cc3)on2)C1 (stereo not drawn) | -2.3 | 35.5* | 70.3* | -10.0 | 46.7 | -14.6
Clc1ccc(-c2nnc(C3CCCCC3)o2)cc1 | -2.0 | 27.3 | 36.6 | 6.4 | 37.9 | -14.1
COc1cccc(OC)c1C(=O)Nc1cccc(-c2ccc(N3CCOCC3)nn2)c1 | -7.9 | 19.2 | 4.1 | 8.2 | 83.1* | .
CC(C)(C)C(=O)Nc1nc2c(s1)CN(Cc1ccccc1)CC2 | -1.9 | -2.4 | . | 6.9 | 72.1 | -8.2
CC(=O)S[C@@H]1CC2=CC(=O)CC[C@]2(C)[C@H]2CC[C@@]3(C)[C@@H](CC[C@@]34CCC(=O)O4)[C@H]12 | 1.6 | -0.9 | 1.6 | -12.3 | -4.8 | 14.7
O=C(COC(=O)c1ccccc1)c1ccc(Br)cc1 | -0.2 | 11.1 | 61.0* | -2.7 | 53.6 | 15.9
Cc1nn(-c2ccccc2)c(N)c1N=Nc1ccc2ccccc2c1 | -1.4 | 11.8 | ? | -11.4 | 57.7 | -15.7
CN(C)CC#Cc1ccc([C@H]2[C@H]3CN(C(=O)CN(C)C)CCCCN3[C@H]2CO)cc1 | . | . | -1.4 | . | . | .
COc1ccc2oc(C(=O)c3ccccc3)c(N)c2c1 | . | 73.9* | . | . | . | .
O=C(Nc1cccc(-c2ccc(N3CCOCC3)nn2)c1)c1ccc(Cl)cc1 | -4.2 | -2.0 | 35.4 | -14.3 | 84.4* | 18.1
CC(=O)NC(c1ccco1)c1cc(Cl)c2cccnc2c1O (stereo not drawn) | 3.6 | -1.3 | -8.8 | 11.1 | . | .
SMILES | Glyco luc inh | Wnt act | esBAF inh | Vif imaging | MITF act | PfHsp90 set2
CCC(=O)NC(c1ccc([N+](=O)[O-])cc1)c1c(O)ccc2ccccc12 (stereo not drawn) | 3.5 | . | 0.1 | -5.4 | -5.0 | .
Cc1cccn2c(=O)c(/C=C3\SC(=S)NC3=O)c(NCCCN3CCOCC3)nc12 | -0.8 | 4.4 | -8.4 | 82.8* | -3.7 | -5.4
COc1ccc(Nc2nc3ccccc3s2)cc1 | -6.0 | . | . | 6.9 | 66.2 | -18.1
CN(C)c1ccc(NC(=S)Nc2ccc3c(c2)c(=O)n(C)n3-c2ccc(C(C)(C)C)cc2)cc1 | -5.3 | -2.0 | 1.7 | -3.8 | . | .
CC(=O)c1ccc(NC(=O)C2(S(=O)(=O)c3ccccc3)CC2)cc1 | -0.5 | -9.4 | . | -3.4 | 2.3 | 24.1
COc1ccc(C2CC(=O)C(c3ccc(Br)cc3)=CN2Cc2ccccc2)cc1 (stereo not drawn) | . | -1.9 | . | . | . | .
COC(=O)C1CCCCN1C(=O)c1ccc2oc(C(C)C)nc2c1 (stereo not drawn) | -0.2 | 6.4 | 21.3 | -9.5 | 11.6 | -5.0
Cc1ccc(OCC(=O)N2CCCc3ccccc32)cc1 | 0.4 | . | 38.3 | -0.5 | 27.3 | 10.6
CO[C@@H]1CN(C)C(=O)c2ccc(NC(C)=O)cc2OC[C@H](C)N(Cc2cccc(F)c2)C[C@H]1C | . | . | 1.1 | . | . | .
COc1cc(Cl)c(C)cc1NC(=O)CN1C(=O)C2CC=CCC2C1=O (stereo not drawn) | 2.0 | -1.2 | 2.7 | 58.8* | -2.9 | -3.2
Cc1ccc([N+](=O)[O-])cc1N/C=C/C(=O)c1ccco1 | 0.4 | -0.8 | 54.5* | -9.0 | 16.1 | -15.0
Cc1ccc(S(=O)(=O)N/N=C/C(C)(C)CO)cc1 | 0.8 | . | . | . | 0.0 | .
CC(C)(C)NC(=O)NC(=O)COC(=O)c1c(F)cccc1Cl | 2.4 | 2.9 | 50.2* | -8.8 | 63.7 | -3.5
Cc1ccc(-c2nnc(-c3cccc4ccccc34)o2)cc1 | -4.7 | 0.9 | 54.4* | -7.5 | 35.8 | .
N/C(=N\OC(=O)COc1ccc(Cl)cc1Br)c1ccncc1 | -6.5 | 45.3* | . | -2.9 | 92.0* | 4.0
COc1ccc(OCC(=O)Nc2nc3ccccc3[nH]2)cc1 | -3.1 | . | 48.9* | 2.3 | 54.9 | 5.1
c1csc(Cc2nc3ccccc3[nH]2)c1 | 2.4 | 17.8 | 70.8* | 0.5 | 26.6 | 18.5
Cc1ccc(-c2csc(NC(=O)c3ccccc3Cl)c2C(=O)O)cc1 | 1.7 | 11.5 | 20.2 | -5.8 | 2.8 | 13.4
Clc1ccccc1C(c1ccccc1)(c1ccccc1)n1ccnc1 | -7.8 | -6.0 | 9.1 | 1.0 | -27.3 | 89.9*
COc1ccc(C(=O)NC2=NCCS2)cc1 | -3.9 | 35.5* | 18.4 | -12.5 | 63.3 | 7.2
O=C(O)COn1c(-c2ccc(Cl)cc2)nc2ccc(Cl)cc21 | 2.0 | 13.4 | . | 25.8 | 57.2 | 7.6
Cc1ccc(OCC(=O)Nc2cccc(O)c2)cc1C | -4.1 | 49.4* | 17.7 | . | 103.7* | -33.1
Cc1ccc(C(=O)NC2=NCCS2)cc1 | . | 49.7* | . | . | . | .
O=C(Nc1ccccc1)Nc1ccc2ccccc2c1 | -4.5 | 43.7* | . | -5.6 | 91.7* | -3.4
C[C@@H]1CN([C@H](C)CO)S(=O)(=O)c2ccc(-c3cncnc3)cc2O[C@H]1CN(C)C(=O)NC1CCCC1 | . | . | 7.7 | . | . | .
Cc1ccc(NC(=O)c2cccc(Cl)c2)nc1 | 0.3 | . | 28.1 | 15.8 | 32.8 | 30.4
COC(=O)Nc1sc2c(c1C(N)=O)CCC(C)C2 (stereo not drawn) | -0.2 | 0.6 | . | -3.6 | 6.1 | .

Compound activity deposited in PubChem BioAssay by Broad Institute.
